In PubChem BioAssay:
For some assays here: Results with a measured potency or affinity are listed apart. Activity calls are given as the source filed them.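 How the source made its calls, unless noted: active means calcium signal cut by more than 3 SD below the full-agonist control yet still positive, in both repeats and the earlier primary screen; inactive means the rest.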

What was measured:
[1] = system: TRPC4 beta (transient receptor potential cation channel C4), mouse; test: TRPC4 cation channel opening, retest – cell-based, Fluo4 calcium, HEK293 TRPC4beta/mu-opioid, duplicates, 10 µM, confirmation (AID 2426;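 active means fluorescence ratio normalized to control raised more than 50% in primary screen plus both repeat runs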;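 on activation: percent rise of integrated ratio over buffer wells lacking compound which define 0%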); settings: Fluo4 calcium fluorescence, at 10 µM; hits give high values
[2] = system: transient receptor potential cation channel C4 beta (TRPC4), mouse; test: TRPC4 cation channel opening, second retest – cell-based, second round, Fluo4, HEK293 TRPC4beta/mu-opioid, 1 µM, confirmation (AID 2461;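 active means primary screen active and over 50% activation in each of two duplicate runs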;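 on activation: 0% = wells without test compound as baseline of integrated fluorescence ratio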); settings: Fluo4 calcium fluorescence, at 1 µM; hits give high values
[3] = system: TRPC4 (transient receptor potential cation channel C4 beta), mouse; test: potentiation of DAMGO EC20 TRPC4 response – cell-based, second round, Fluo-4, HEK293 TRPC4beta/mu-opioid, 1 µM, confirmation (AID 2554;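 active means primary screen hit whose fluorescence ratio, in both repeats, exceeds the weak agonist control mean by 3 SD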); settings: DAMGO EC20, Fluo-4 calcium flux, at 1 µM; hits give high values
[4] = system: TRPC4 beta (transient receptor potential cation channel C4), mouse; test: potentiation of DAMGO EC20 TRPC4 response – cell-based, Fluo-4, HEK293 TRPC4beta/mu-opioid, confirmation (AID 2555;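 active means primary screen hit whose calcium fluorescence ratio, in both repeats, exceeds the weak agonist control mean by 3 SD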); settings: DAMGO EC20, Fluo-4 calcium flux, at 10 µM; hits give high values
[5] = target: Short transient receptor potential channel 4 (Mus musculus) (UniProt Q9QUQ5); test: blockers of DAMGO-evoked TRPC4 calcium flux – cell-based, Fluo4, HEK293 TRPC4beta/mu-opioid, confirmation (AID 2636); settings: at 10 µM; hits give high values
[6] = target: Short transient receptor potential channel 4 (Mus musculus) (UniProt Q9QUQ5); test: blockers of DAMGO-evoked TRPC4 calcium flux – cell-based, second round, Fluo4, HEK293 TRPC4beta/mu-opioid, 1 µM, confirmation (AID 2637;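 active means calcium signal ratio cut to more than 3 SD under the fully stimulated control mean yet still positive, in both repeats and the primary screen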); settings: at 1 µM; hits give high values
[7] = target: Short transient receptor potential channel 4 (Mus musculus) (UniProt Q9QUQ5); test: potentiation of DAMGO-evoked TRPC4 calcium signal – cell-based, HEK293 TRPC4/mu-opioid, Fluo-4 calcium, EC20 DAMGO, dose response (AID 434941;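 active means earlier screen potentiator hit that boosts the TRPC4 ion channel at some dose, with a dose response; inactive means no potentiation, no dose response, or not a prior hit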;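 further: calcium entry triggered by an EC20 dose of DAMGO at the co-expressed mu-opioid receptor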)
[8] = target: Short transient receptor potential channel 4 (Mus musculus) (UniProt Q9QUQ5); test: block of DAMGO-driven TRPC4 calcium entry – cell-based, HEK293 TRPC4/mu-opioid, Fluo-4 calcium, dose response (AID 434942;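 active means primary screen inhibitor hit that blocks the TRPC4 channel at some tested dose, yielding a dose curve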)
[9] = target: Short transient receptor potential channel 6 (Mus musculus) (UniProt Q61143); test: TRPC6 blockade by TRPC4 inhibitor hits – cell-based, HEK293, membrane potential dye, duplicate, selectivity assay for TRPC4 inhibitor project, confirmation (AID 434948;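 active means active in primary screen and both duplicates, each dropping signal beyond three positive-control SD with fluorescence still positive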); settings: HEK293 TRPC6, membrane potential dye fluorescence, at 10 µM, stimulated with maximal-effect acetylcholine; hits give high values
[10] = target: Short transient receptor potential channel 6 (Mus musculus) (UniProt Q61143); test: TRPC6 opening by TRPC4 activator hits – cell-based, HEK293, membrane potential dye, duplicate, selectivity assay for TRPC4 activator project, confirmation (AID 434950;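 active means membrane potential signal rise above negative control mean plus 3 SD in both duplicates, also active in the earlier TRPC4 screen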;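 on activation: 0% = buffer only wells and 100% = acetylcholine maximal-effect wells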); settings: HEK293 TRPC6, membrane potential fluorescence, at 10 µM; activation: hits give high values; outcome: activation
[11] = target: Short transient receptor potential channel 6 (Mus musculus) (UniProt Q61143); test: positive modulators of mouse TRPC6 channel – HEK293 cells, membrane potential dye, duplicate, selectivity assay for TRPC4 potentiator project, confirmation (AID 434952;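 active means compound raising the membrane signal above positive-control mean plus 3 SD in both repeats, and a primary screen hit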); settings: HEK293 TRPC6, membrane potential dye fluorescence, at 10 µM, maximal acetylcholine added after compound; hits give high values
[12] = target: Short transient receptor potential channel 4 (Mus musculus) (UniProt Q9QUQ5); test: calcium flux activators in TRPC4/5HT1a cells, counter-screen for TRPC4 activator project, cell-based, second counter screen, HEK293 TRPC4/5HT1a, Fluo-4 (AID 434977;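 active means calcium signal rise above buffer-control mean plus 5 SD in both duplicates, and also a hit in the primary screen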;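 on activation: plate controls were assay buffer for no effect and maximal serotonin response for full effect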); settings: Fluo-4 calcium flux, at 10 µM; hits give high values
[13] = serotonin-gated TRPC4 signal block – cell-based, second counter screen, HEK293 TRPC4/5HT1a, Fluo-4, counter-screen for TRPC4 inhibitor project, confirmation (AID 434978;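 active means primary screen active whose calcium signal fell more than 3 SD beyond the full-serotonin control mean in both duplicate plates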;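 on outcome: serotonin given first at submaximal then at maximal dose after compound preincubation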); settings: Fluo-4 calcium flux, at 10 µM, serotonin added to trigger calcium flux; hits give high values
[14] = system: TRPC4 (mouse), co-expressed with 5HT1a in HEK293; test: enhancement of serotonin-evoked TRPC4 response – cell-based, second counter screen, HEK293 TRPC4/5HT1a, Fluo-4, counter-screen for TRPC4 potentiator project, confirmation (AID 434979;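 active means signal rise over 3 SD above mean of control wells given weak agonist, in both repeats and first screen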); settings: Fluo-4 calcium flux, at 10 µM, serotonin added at its EC20 dose; hits give high values
[15] = nonspecific calcium rise without TRPC4 – cell-based, HEK293 mu-opioid receptor line, counter-screen for TRPC4 activator project, confirmation (AID 449723;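 active means hit in primary screen, with calcium signal over 5 SD above buffer well mean in both duplicates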;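 further: counter screen cells carry the mu-opioid receptor alone and lack TRPC4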); settings: HEK293 mu-opioid cells, Fluo-4 calcium fluorescence, at 10 µM; hits give high values
[16] = nonspecific potentiation of DAMGO calcium response – cell-based, HEK293 mu-opioid receptor line, counter-screen for TRPC4 allosteric potentiator project, confirmation (AID 449724;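 active means calcium signal rise more than 3 SD above the low-dose agonist control mean, in both duplicate plates and the primary screen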); settings: HEK293 mu-opioid receptor cells, Fluo-4 calcium flux, at 10 µM, compound added before EC20 DAMGO stimulus; hits give high values
[17] = nonspecific flux increase, KCNQ1-free cells – parental CHO cells, counter-screen for KCNQ1 potentiator project (AID 493006;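 active means duplicate-averaged activation above buffer control mean plus 5 SD of those controls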;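 further: fluorescence ratio of max minus min over baseline after K+ and Tl+ depolarization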); settings: parental CHO-K1 cells, FluxOR thallium flux, at 10 µM; hits give high values
[18] = target: Potassium voltage-gated channel subfamily KQT member 1 (Homo sapiens) (UniProt P51787); test: enhancement of KCNQ1 channel thallium flux – FluxOR thallium flux, CHO cells, duplicates, confirmation (AID 493007;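 active means potentiation averaged over duplicate wells exceeding buffer-only control mean by more than 3 SD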;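 further: 0% = buffer-only wells and 100% = R-L3 activator control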); settings: KCNQ1 cell line, FluxOR thallium flux fluorescence, at 10 µM; hits give high values, % of reference activator effect, buffer zero
[19] = target: Potassium voltage-gated channel subfamily KQT member 2 (Rattus norvegicus) (UniProt O88943); test: KCNQ2 thallium flux enhancement – KCNQ2-CHO-K1 cells, selectivity assay for KCNQ1 potentiator project (AID 493009;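 active means mean duplicate potentiation above the buffer control mean plus 5 SD of buffer wells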;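 further: assay conditions were tuned for KCNQ1 rather than KCNQ2 modulators; signal is max minus min fluorescence divided by baseline after thallium stimulus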); settings: FluxOR thallium flux fluorescence, at 10 µM; hits give high values, scaled: buffer 0, activator control 100
[20] = target: Potassium voltage-gated channel subfamily KQT member 1 (Homo sapiens) (UniProt P51787); test: KCNQ1 activators by electrophysiology – IonWorks patch clamp, KCNQ1-CHO cells, orthogonal assay for KCNQ1 potentiator project, confirmation (AID 493184;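 active means current rise at least 3 SD above the untreated control mean in each of two repeat wells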); settings: automated patch clamp current, at 10 µM; hits give high values

Sequence of Potassium voltage-gated channel subfamily KQT member 2 (Rattus norvegicus) (O88943 whole entry, looked up): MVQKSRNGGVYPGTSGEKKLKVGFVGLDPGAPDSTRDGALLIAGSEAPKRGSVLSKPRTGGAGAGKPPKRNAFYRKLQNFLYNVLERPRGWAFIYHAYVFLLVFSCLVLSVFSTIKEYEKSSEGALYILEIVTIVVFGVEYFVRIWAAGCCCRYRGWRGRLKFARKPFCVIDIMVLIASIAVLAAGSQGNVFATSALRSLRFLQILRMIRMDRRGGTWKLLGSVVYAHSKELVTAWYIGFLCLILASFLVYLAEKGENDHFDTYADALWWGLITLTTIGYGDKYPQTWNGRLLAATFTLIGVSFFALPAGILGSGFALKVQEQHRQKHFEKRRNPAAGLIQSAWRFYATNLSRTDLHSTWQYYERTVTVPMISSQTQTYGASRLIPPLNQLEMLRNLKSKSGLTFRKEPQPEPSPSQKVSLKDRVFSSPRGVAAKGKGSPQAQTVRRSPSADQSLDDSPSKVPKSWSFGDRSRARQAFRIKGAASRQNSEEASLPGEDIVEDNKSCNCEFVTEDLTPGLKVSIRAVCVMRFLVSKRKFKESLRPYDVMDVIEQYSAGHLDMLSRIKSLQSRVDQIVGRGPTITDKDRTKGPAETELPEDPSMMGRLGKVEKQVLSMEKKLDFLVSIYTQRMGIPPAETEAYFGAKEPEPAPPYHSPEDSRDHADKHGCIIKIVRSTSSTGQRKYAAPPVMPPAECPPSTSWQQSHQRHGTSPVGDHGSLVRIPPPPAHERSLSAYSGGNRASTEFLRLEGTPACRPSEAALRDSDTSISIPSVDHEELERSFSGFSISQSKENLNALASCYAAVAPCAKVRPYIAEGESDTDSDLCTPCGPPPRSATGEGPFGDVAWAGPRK
Sequence of Short transient receptor potential channel 4 (Mus musculus) (Q9QUQ5 whole entry, looked up): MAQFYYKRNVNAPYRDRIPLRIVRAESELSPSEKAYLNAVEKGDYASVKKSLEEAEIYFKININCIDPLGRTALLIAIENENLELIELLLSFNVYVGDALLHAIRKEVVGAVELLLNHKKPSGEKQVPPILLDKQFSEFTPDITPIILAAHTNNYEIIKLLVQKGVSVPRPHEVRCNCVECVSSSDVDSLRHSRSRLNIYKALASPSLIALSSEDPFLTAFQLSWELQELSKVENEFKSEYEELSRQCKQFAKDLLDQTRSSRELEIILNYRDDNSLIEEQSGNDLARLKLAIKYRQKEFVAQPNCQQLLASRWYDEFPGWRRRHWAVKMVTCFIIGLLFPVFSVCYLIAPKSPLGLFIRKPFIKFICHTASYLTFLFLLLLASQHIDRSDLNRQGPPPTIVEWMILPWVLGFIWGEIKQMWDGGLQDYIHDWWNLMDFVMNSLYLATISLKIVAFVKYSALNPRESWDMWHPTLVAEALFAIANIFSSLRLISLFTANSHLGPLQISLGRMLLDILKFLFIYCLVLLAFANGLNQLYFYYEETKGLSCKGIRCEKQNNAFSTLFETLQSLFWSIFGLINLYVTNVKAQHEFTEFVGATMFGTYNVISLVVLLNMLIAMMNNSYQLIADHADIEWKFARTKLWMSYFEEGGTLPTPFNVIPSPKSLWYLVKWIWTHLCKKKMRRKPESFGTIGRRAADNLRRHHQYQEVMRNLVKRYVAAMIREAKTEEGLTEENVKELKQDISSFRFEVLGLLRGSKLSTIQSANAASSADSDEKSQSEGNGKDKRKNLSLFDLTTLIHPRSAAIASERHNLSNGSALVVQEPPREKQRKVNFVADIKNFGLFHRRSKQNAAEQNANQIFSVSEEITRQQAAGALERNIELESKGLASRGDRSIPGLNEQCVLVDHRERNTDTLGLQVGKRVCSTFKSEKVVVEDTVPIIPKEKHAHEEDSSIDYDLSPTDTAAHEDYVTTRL
Sequence of Potassium voltage-gated channel subfamily KQT member 1 (Homo sapiens) (P51787 whole entry, looked up): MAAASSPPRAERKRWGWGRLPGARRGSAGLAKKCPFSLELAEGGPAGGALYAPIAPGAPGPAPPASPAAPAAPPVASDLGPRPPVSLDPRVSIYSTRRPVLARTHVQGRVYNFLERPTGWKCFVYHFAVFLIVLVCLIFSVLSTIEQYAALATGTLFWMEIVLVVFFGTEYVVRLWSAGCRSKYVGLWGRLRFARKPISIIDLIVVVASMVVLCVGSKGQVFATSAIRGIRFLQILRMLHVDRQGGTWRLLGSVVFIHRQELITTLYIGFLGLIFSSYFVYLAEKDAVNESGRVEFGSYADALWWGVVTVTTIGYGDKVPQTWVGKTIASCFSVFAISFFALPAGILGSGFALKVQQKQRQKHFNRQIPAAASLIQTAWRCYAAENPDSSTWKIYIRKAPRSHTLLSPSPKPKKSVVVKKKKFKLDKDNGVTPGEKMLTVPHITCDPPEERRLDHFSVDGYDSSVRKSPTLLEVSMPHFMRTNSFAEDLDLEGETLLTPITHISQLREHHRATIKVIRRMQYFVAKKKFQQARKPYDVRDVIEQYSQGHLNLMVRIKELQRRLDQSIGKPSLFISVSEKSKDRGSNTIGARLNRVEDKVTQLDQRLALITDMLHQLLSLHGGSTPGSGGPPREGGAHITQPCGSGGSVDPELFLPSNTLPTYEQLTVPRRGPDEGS
Sequence of Short transient receptor potential channel 6 (Mus musculus) (Q61143 whole entry, looked up): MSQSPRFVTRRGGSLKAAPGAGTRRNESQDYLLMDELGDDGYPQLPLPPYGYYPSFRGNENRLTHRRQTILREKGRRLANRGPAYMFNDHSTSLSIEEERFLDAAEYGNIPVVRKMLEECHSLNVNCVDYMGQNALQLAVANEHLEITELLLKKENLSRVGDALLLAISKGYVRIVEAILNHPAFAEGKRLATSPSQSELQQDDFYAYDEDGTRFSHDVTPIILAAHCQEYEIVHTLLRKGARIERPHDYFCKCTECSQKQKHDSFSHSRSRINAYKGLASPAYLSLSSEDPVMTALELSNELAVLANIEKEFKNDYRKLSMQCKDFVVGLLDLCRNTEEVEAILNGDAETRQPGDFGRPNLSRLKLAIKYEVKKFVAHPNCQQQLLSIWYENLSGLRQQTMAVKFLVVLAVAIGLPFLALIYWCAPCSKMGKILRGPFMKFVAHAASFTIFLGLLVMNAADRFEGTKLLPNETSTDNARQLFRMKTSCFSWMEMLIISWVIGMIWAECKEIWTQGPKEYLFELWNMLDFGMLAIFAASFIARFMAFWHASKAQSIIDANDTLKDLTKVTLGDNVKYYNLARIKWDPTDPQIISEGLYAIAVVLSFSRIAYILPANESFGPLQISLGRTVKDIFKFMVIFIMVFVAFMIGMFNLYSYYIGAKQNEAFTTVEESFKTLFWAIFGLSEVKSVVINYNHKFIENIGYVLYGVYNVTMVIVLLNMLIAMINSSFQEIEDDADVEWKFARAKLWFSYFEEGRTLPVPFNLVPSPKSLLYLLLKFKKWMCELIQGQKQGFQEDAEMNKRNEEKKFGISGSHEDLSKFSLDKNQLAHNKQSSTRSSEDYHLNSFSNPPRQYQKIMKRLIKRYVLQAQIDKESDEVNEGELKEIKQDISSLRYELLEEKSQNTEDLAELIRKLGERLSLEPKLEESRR

COc1ccc(C(CNC(=O)c2ccc(S(=O)(=O)N(C)C)cc2)N(C)C)cc1 (stereo not drawn)
active: activation [1] 296% | activation [2] 179% | activation [10] 29%
inactive: outcome [3] | outcome [4] | outcome [5] | outcome [6] | outcome [7] | outcome [8] | outcome [9] | outcome [11] | outcome [12] | outcome [13] | outcome [14] | outcome [15] | outcome [16]

CCCOc1ccc(C(=O)NNC(=S)NC(=O)c2cccs2)cc1
inactive: outcome [2] | outcome [3] | outcome [4] | outcome [5] | outcome [6] | outcome [7] | outcome [8] | outcome [9] | outcome [10] | outcome [11] | outcome [13] | outcome [14] | outcome [16] | outcome [20]
active: activation [1] 104% | activation [12] 71.2% | activation [15] 22.6% | activation [17] 139% | potentiation [18] 135% | potentiation [19] 275%

COc1ccccc1C(=O)NNC(=S)NC(=O)c1sc2ccccc2c1Cl
inactive: outcome [1] | outcome [2] | outcome [3] | outcome [4] | outcome [5] | outcome [6] | outcome [7] | outcome [8] | outcome [9] | outcome [11] | outcome [14] | outcome [15] | outcome [16] | outcome [20]
active: activation [10] 30.5% | activation [12] 14.7% | inhibition [13] 38.3% | activation [17] 278% | potentiation [18] 150% | potentiation [19] 287%

CC1CC(C)CN(CCCNC(=O)c2nn(C)c3c2CS(=O)(=O)c2ccccc2-3)C1 (stereo not drawn)
active: activation [1] 112% | activation [2] 72% | activation [10] 40.5% | activation [12] 43.2%
inactive: outcome [3] | outcome [4] | outcome [5] | outcome [6] | outcome [7] | outcome [8] | outcome [9] | outcome [11] | outcome [13] | outcome [14] | outcome [15] | outcome [16]

CC(C)(C)c1cc(CCC(=O)NNC(=S)NC(=O)c2ccccc2)cc(C(C)(C)C)c1O
inactive: outcome [2] | outcome [3] | outcome [4] | outcome [5] | outcome [6] | outcome [7] | outcome [8] | outcome [9] | outcome [10] | outcome [11] | outcome [13] | outcome [14] | outcome [16] | outcome [20]
active: activation [1] 150% | activation [12] 92% | activation [15] 41.2% | activation [17] 188% | potentiation [18] 61% | potentiation [19] 185%

Cc1ccc(C(=O)NNC(=S)NC(=O)c2ccccc2)cc1
active: activation [1] 239% | activation [10] 27% | activation [12] 133% | activation [15] 77.1% | activation [17] 188% | potentiation [18] 156% | potentiation [19] 300%
inactive: outcome [2] | outcome [3] | outcome [4] | outcome [5] | outcome [6] | outcome [7] | outcome [8] | outcome [9] | outcome [11] | outcome [13] | outcome [14] | outcome [16] | outcome [20]

c1ccc2c(c1)CCN(c1ncnc3c1[nH]c1ccccc13)C2
inactive: outcome [1] | outcome [2] | outcome [3] | outcome [4] | outcome [5] | outcome [6] | outcome [7] | outcome [8] | outcome [9] | outcome [10] | outcome [11] | outcome [12] | outcome [13] | outcome [14] | outcome [15] | outcome [16]
